A selection: hits, their analogues and other compounds. The true share with any hit is near 6.5%.
HCMV inh: qHTS Assay for inhibitors of the human cytomegalovirus (HCMV); 410,000 compounds, 4.5% hits; AID 1259415, 2018; HFF cells, HCMV-luciferase reporter, 72 h; stronger effect = lower value; activity change, negative = inhibition, % at 57.5 µM; in the data active = activity change below about -60%; inconclusive = no clear call, values can overlap the other calls; inactive = above about -39%
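Compounds were evaluated in HFFs infected with an HCMV luciferase reporter virus (MOI 1 PFU/cell). Luciferase in lysates collected 72 h post infection served as the replication measure.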
VACV Venus inh: qHTS for Stage-Specific Inhibitors of Vaccinia Orthopoxvirus: Venus Reporter Primary qHTS | Vaccinia virus Venus reporter expression, fluorescence | Potency, µM (top dose mostly 36.5 µM), for inactives: at the highest dose activity change, negative = inhibition, usual class: inhibitors | 330,000 compounds, 0.46% hits; calls by dose curve; tested in A549 cells; note: potency is the fitted concentration of half-maximal effect; nearly all actives have a fitted effect of over 30% in size
Vaccinia mCherry: qHTS for Stage-Specific Inhibitors of Vaccinia Orthopoxvirus: mCherry Reporter Primary qHTS; Vaccinia virus mCherry reporter infection, fluorescence; Potency, µM (series often up to 36.5 µM), for the others: at the top dose activity change, negative = inhibition, usual class: inhibitors; 310,000 compounds, 0.63% hits; calls by dose curve; tested in A549 cells; note: potency is the fitted concentration of half-maximal effect; nearly all actives have a fitted effect of over 35% in size
Marburg entry inh: qHTS for inhibitors of binding or entry into cells for Marburg Virus; AID 540276, 2011; Marburg virus pseudotyped entry inhibition, cell reporter; Potency, µM (titrated, usually from 37.8 µM), for inactives: at the top dose activity change, negative = inhibition, most hits filed as inhibitors; 300,000 compounds, 1.8% hits; calls by dose curve; tested in HEK293 cells; note: potency is the fitted concentration of half-maximal effect
LASV entry inh: qHTS for Inhibitors of binding or entry into cells for Lassa Virus | Lassa virus pseudotype entry inhibition, cell reporter | Potency, µM (series often up to 37.9 µM), for the others: at the highest dose activity change, negative = inhibition, hits mostly inhibitors | 300,000 compounds, 1.2% hits; calls by dose curve; tested in HEK293 cells; note: potency is the fitted concentration of half-maximal effect; nearly all actives have a fitted effect of over 50% in size
FMDV antiviral: High Throughput Screening for Foot and Mouth Disease Virus Antivirals | FMDV antiviral cell-based qHTS | AID 1159524, 2015 | Potency, µM (titrated, usually from 57.9 µM), for inactives: top-dose activity change, negative = inhibition, hits mostly inhibitors | 410,000 compounds, 1.2% hits; calls by dose curve; tested in HEK293T cells; note: read-out not given here; potency is the fitted concentration of half-maximal effect; nearly all actives have a fitted effect of over 45% in size
* = called active by the depositor; i = inactive; ? = inconclusive; . = no result shown; ! = repeats disagree; [ ] = another dose, or the depositor's remark. % is set by controls: 0 for no effect and ±100 for the full control effect.

SMILES	HCMV inh	VACV Venus inh	Vaccinia mCherry	Marburg entry inh	LASV entry inh	FMDV antiviral
COC(=O)c1cccc(C(=O)N2CCc3c(cnc(C)c3CNC(=O)/C=C/c3cccs3)C2)c1	.	-10%	-15%	.	.	-8%
COc1cc2c(c(OC)c1OC)-c1ccc(O)cc1C(NC(C)=O)CC2 (stereo not given)	-95*	?	i	?	?	22%
Clc1ccc(OCc2nc3ccccc3n2Cc2ccccc2)c(Cl)c1	52	2%	-7%	.	14%[46.1 µM]	43%
CSc1nc(Cl)cc(=O)[nH]1	-39	-6%	i	.	.	-2%
COCCNC(=O)CN(Cc1ccccc1)S(=O)(=O)c1ccc2nc(C)sc2c1	-61*	.	.	.	.	8%
COc1ccc(-c2cccc(C3CC=CC4C3C(=O)N(Cc3ccccc3)C4c3ccc(C(F)(F)F)cc3)c2)cc1 (stereo not given)	-67*	-10%	-4%	.	.	-11%
CCCCN(CC)CCCNC(=S)Nc1ccc2nc(N3CCN(C)CC3)cc(C)c2c1	-37	-9%	-19%	2.5µM*	?	-18%
O=[N+]([O-])c1cc(S(=O)(=O)N2CCCCCC2)ccc1F	-97*	14µM*	?	11µM*	?	?
COC(=O)C(c1ccccc1)(c1cn(C)c2ccccc12)C(Nc1ccccc1)c1cccc(Br)c1 (stereo not given)	-14	.	.	.	.	.
N#C/C(=C/c1ccc(Sc2nc3ccccc3[nH]2)o1)c1ccccc1F	-102*	.	.	-6%	-17%	?
COc1ccc(CCn2c(=N)c(C(=O)NCc3ccco3)cc3c(=O)n4ccccc4nc32)cc1OC	-95*	.	.	.	.	-13%
CCc1nn(-c2ccccc2)c2nc(-c3cccc(OC)c3)c3cc(OC)c(OC)cc3c12	2	2%	-4%	.	2%[46.1 µM]	-11%
Nc1nc2n(n1)[C@@H](c1cccs1)C[C@H](c1ccc(F)cc1)N2	.	.	.	-1%	.	.
CCNC(=O)N1CCC(c2nc3ccccc3s2)CC1	-6	-19%	-9%	24%[46.1 µM]	4%[46.1 µM]	-7%
CN(Cc1ccccc1)C(=O)Nc1c(Cl)cccc1Cl	79	3%	5%	.	.	2%
COc1ccc(NS(=O)(=O)c2ccc(N3CCOCC3)c(N)c2)cc1	-70*	.	.	.	.	?
Cc1ccc(S(=O)(=O)NC23CC4CC(CC(C4)C2)C3)cc1	-33	.	.	.	.	42%
Cc1ccc(O)c(C(=O)c2cnc3c(c2)COc2ccc(C)cc2-3)c1	-27	-13%	.	?	-6%	-16%
CCOc1ccc(CNC(=O)c2ccc(CSc3nc4ccncc4n3Cc3ccc(F)cc3)cc2)cc1	?	-28%	-29%	?	.	-9%
CCc1ccc(C(=O)Nc2ccc(OC)c(S(=O)(=O)N3CCCCC3)c2)cc1	-97*	.	.	.	.	?
COc1ccc(C(=O)Nc2nnc(SCC(=O)NCc3ccco3)s2)cc1OC	24	-12%	-14%	9%	?	-12%
O=C(NCCCN1CCOCC1)C(=O)N/N=C/c1c(Cl)cccc1Cl	-39	8%	-4%	-13%[46.1 µM]	2%	20%
COc1c(S(=O)(=O)N2CCCCC2)ccc2c(S(=O)(=O)N3CCCCC3)cccc12	-85*	.	.	-16%	-30%	17%
CC(C)(C)OC(=O)NCc1ccc(CNC(=O)c2ncn(Cc3ccccc3)c2C(=O)NCc2ccc(CNC(=O)OC(C)(C)C)cc2)cc1	4	-7%	-12%	.	.	-23%
N=c1ccn(Cc2c(Cl)cccc2Cl)cc1	-78*	7%	-19%	?	-13%[46.1 µM]	-28%
CCOC(=O)C1CCN(c2nc(C)nc3c2oc2ccccc23)CC1	-15	-17%	.	7%	14%	?
CC(=O)CSc1nc2cc3c(cc2cc1C#N)OCCO3	-1	2%	-17%	1.4µM*	?	-27%
COc1ccccc1-c1noc2nc(Nc3cccc(Cl)c3)ccc12	18	.	.	.	.	.

Screens deposited in PubChem by National Center for Advancing Translational Sciences (NCATS).
